Results published in the supplement of paper PMC8975748.
Structures can show the parent of a compound that is named as a salt.

system: Saccharomyces cerevisiae BY4741 SeMeCo community; assay: z-score of subpopulation abundance vs DMSO median, subpopulation auxotrophic for L; higher = larger share of this subpopulation than in DMSO controls; conditions: 10 µM; 24 h; SM minimal medium; subpopulation (auxotrophy): L
Experimental: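 Fluorescent four-plasmid SeMeCo (self-establishing metabolically cooperating S. cerevisiae BY4741 community; plasmids pH-mRuby2, pL-mWasabi, pU-eCFP, pM-TagRFP657) was grown 24 h in minimal SM medium with each Selleck FDA-approved drug at 10 µM in 384-well plates. Cells were fixed and imaged by high-content confocal microscopy. For each auxotrophic subpopulation (and the prototroph), a z-score gives the deviation from the DMSO vehicle-control population median.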

Q: How did the “z-score of subpopulation abundance” value turn out when Nc1nc(=O)[nH]cc1F [Flucytosine] was run?
A: -1.32

Q: How did the “z-score of subpopulation abundance” value turn out when N#Cc1ccc(Oc2ccc3c(c2)COB3O)cc1 [Crisaborole (AN2728)] was run?
A: 2.57

Q: Which “z-score of subpopulation abundance” value does the source give for C#C[C@]1(O)CC[C@H]2[C@@H]3CCc4cc(OC)ccc4[C@H]3CC[C@@]21C [Mestranol] here?
A: 0.33

Q: For CC1=C(C(=O)O)N2C(=O)[C@@H](NC(=O)[C@H](N)c3ccccc3)[C@H]2SC1 [Cephalexin], which “z-score of subpopulation abundance” value is on record?
A: 0.02

Q: How did the “z-score of subpopulation abundance” value turn out when O=C(O)c1cc(O)c2c(c1)[C@H]([C@H]1c3cc(C(=O)O)cc(O)c3C(=O)c3c(O[C@@H]4O[C@H](CO)[C@@H](O)[C@H](O)[C@H]4O)cccc31)c1cccc(O[C@@H]3O[C@H](CO)[C@@H](O)[C@H](O)[C@H]3O)c1C2=O [Sennoside A] was run?
A: -0.65

Q: c1cnc(N2CCN(Cc3ccc4c(c3)OCO4)CC2)nc1 [Piribedil] was tested. Which “z-score of subpopulation abundance” value did it give?
A: 0.51

Q: Cc1nc2n(c(=O)c1CCN1CCC(c3noc4cc(F)ccc34)CC1)CCCC2 [Risperidone] was tested. Which “z-score of subpopulation abundance” value did it give?
A: -0.44

Q: How did the “z-score of subpopulation abundance” value turn out when NC12CC3CC(CC(C3)C1)C2 [Amantadine] was run?
A: 0.99

Q: How did the “z-score of subpopulation abundance” value turn out when C[C@H]1[C@H](NC(=O)/C(=N\OC(C)(C)C(=O)O)c2csc(N)n2)C(=O)N1S(=O)(=O)O [Aztreonam] was run?
A: 0.74

Q: How did the “z-score of subpopulation abundance” value turn out when Cc1nccn1CC1CCc2c(c3ccccc3n2C)C1=O (stereo not given) [Ondansetron Hydrochloride Dihydrate] was run?
A: -0.38

Q: With CC1=C(C(=O)O)N2C(=O)[C@@H](NC(=O)[C@H](N)C3=CCC=CC3)[C@H]2SC1 [Cephradine monohydrate] as the molecule, how does the “z-score of subpopulation abundance” value read?
A: -0.33

Q: For CCN(CC)C(=O)[C@@]1(c2ccccc2)C[C@H]1CN [Levomilnacipran Hydrochloride], which “z-score of subpopulation abundance” value is on record?
A: -1.78

Q: C/C=C1\[C@H]2C=C(C)C[C@]1(N)c1ccc(=O)[nH]c1C2 [(-)-Huperzine A (HupA)] was tested. Which “z-score of subpopulation abundance” value did it give?
A: -0.33

Q: For O=C(c1ccc(OCCN2CCCCC2)cc1)c1c(-c2ccc(O)cc2)sc2cc(O)ccc12 [Raloxifene], which “z-score of subpopulation abundance” value is on record?
A: 1.05

Q: For Cc1ncc([N+](=O)[O-])n1CCO [Metronidazole], which “z-score of subpopulation abundance” value is on record?
A: 0.11

Q: For CC[C@H]1OC(=O)[C@H](C)[C@@H](O[C@H]2C[C@@](C)(OC)[C@@H](O)[C@H](C)O2)[C@H](C)[C@@H](O[C@@H]2O[C@H](C)C[C@H](N(C)C)[C@H]2O)[C@](C)(O)C[C@@H](C)CN[C@H](C)[C@@H](O)[C@]1(C)O [Azathramycin], which “z-score of subpopulation abundance” value is on record?
A: -0.61

Q: With C[C@@H](O)[C@H]1C(=O)N2C(C(=O)O)=C([C@H]3CCCO3)S[C@H]12 [Faropenem Sodium] as the molecule, how does the “z-score of subpopulation abundance” value read?
A: -0.03

Q: How did the “z-score of subpopulation abundance” value turn out when CO[C@H]1C[C@@H]2CC[C@@H](C)[C@@](O)(O2)C(=O)C(=O)N2CCCC[C@H]2C(=O)O[C@H]([C@H](C)C[C@@H]2CC[C@H](n3cnnn3)[C@H](OC)C2)CC(=O)[C@H](C)/C=C(\C)[C@@H](O)[C@@H](OC)C(=O)[C@H](C)C[C@H](C)/C=C/C=C/C=C/1C [Zotarolimus(ABT-578)] was run?
A: 0.32

Q: COc1ccc(CNc2nc(N3CCC[C@H]3CO)ncc2C(=O)NCc2ncccn2)cc1Cl [Avanafil] was tested. Which “z-score of subpopulation abundance” value did it give?
A: -0.77

Q: For O=C1CC2(CCCC2)CC(=O)N1CCCCN1CCN(c2ncccn2)CC1 [Buspirone HCl], which “z-score of subpopulation abundance” value is on record?
A: 0.76

Q: How did the “z-score of subpopulation abundance” value turn out when CCC(=O)O[C@@H]1CC(=O)O[C@H](C)C/C=C/C=C/[C@H](O)[C@H](C)C[C@H](CC=O)[C@H](O[C@@H]2O[C@H](C)[C@@H](O[C@H]3C[C@@](C)(O)[C@@H](OC(=O)CC)[C@H](C)O3)[C@H](N(C)C)[C@H]2O)[C@H]1OC [Midecamycin] was run?
A: -0.17

Q: For COc1cccc2c1C(=O)c1c(O)c3c(c(O)c1C2=O)C[C@@](O)(C(=O)CO)C[C@@H]3O[C@H]1C[C@H](N)[C@H](O[C@@H]2CCCCO2)[C@H](C)O1 [Pirarubicin], which “z-score of subpopulation abundance” value is on record?
A: 0.11

Q: How did the “z-score of subpopulation abundance” value turn out when COc1ccc2c3c1O[C@H]1C[C@@H](O)C=C[C@@]31CCN(C)C2 [Galanthamine HBr] was run?
A: -0.44

Q: With C[C@@H](c1ncncc1F)[C@](O)(Cn1cncn1)c1ccc(F)cc1F [Voriconazole] as the molecule, how does the “z-score of subpopulation abundance” value read?
A: -2.55

Q: CS(=O)(=O)c1ccc(C2=C(c3ccccc3)C(=O)OC2)cc1 [Rofecoxib] was tested. Which “z-score of subpopulation abundance” value did it give?
A: 1.07

Q: With CO/N=C(\C(=O)N[C@@H]1C(=O)N2C(C(=O)OCOC(=O)C(C)(C)C)=C(/C=C\c3scnc3C)CS[C@H]12)c1csc(N)n1 [Cefditoren Pivoxil] as the molecule, how does the “z-score of subpopulation abundance” value read?
A: 1.38

Q: For Clc1ccc(COC(Cn2ccnc2)c2ccc(Cl)cc2Cl)c(Cl)c1 (stereo not given) [Miconazole], which “z-score of subpopulation abundance” value is on record?
A: -2.13

Q: For CCN1CC(CCN2CCOCC2)C(c2ccccc2)(c2ccccc2)C1=O (stereo not given) [Doxapram HCl], which “z-score of subpopulation abundance” value is on record?
A: -1.14

Q: How did the “z-score of subpopulation abundance” value turn out when CN1C2CCCC1CC(NC(=O)c1nn(C)c3ccccc13)C2 (stereo not given) [Granisetron HCl] was run?
A: 0.65

Q: How did the “z-score of subpopulation abundance” value turn out when Nc1ccc(S(N)(=O)=O)cc1 [Sulfanilamide] was run?
A: -1.4

Q: For Cc1[nH]cnc1CN1CCc2c(c3ccccc3n2C)C1=O [Alosetron Hydrochloride], which “z-score of subpopulation abundance” value is on record?
A: 0.02

Q: How did the “z-score of subpopulation abundance” value turn out when OC[C@H]1O[C@H](OCC2O[C@@H](O)[C@H](O)[C@@H](O)[C@@H]2O)[C@H](O)[C@@H](O)[C@H]1O (stereo not given in full) [Melibiose] was run?
A: 0.1

Q: For COc1cc(O)c(C(=O)Nc2nc(C(=O)NCCN(C(C)C)C(C)C)cs2)cc1OC [Acotiamide], which “z-score of subpopulation abundance” value is on record?
A: 1.18

Q: How did the “z-score of subpopulation abundance” value turn out when O=C(O[C@@H]1C[C@@H]2C[C@H]3C[C@H](C1)N2CC3=O)c1c[nH]c2ccccc12 [Dolasetron Mesylate] was run?
A: -0.52

Q: CC[C@H]1OC(=O)[C@H](C)[C@@H](O[C@H]2C[C@@](C)(OC)[C@@H](O)[C@H](C)O2)[C@H](C)[C@@H](O[C@@H]2O[C@H](C)C[C@H](N(C)C)[C@H]2O)[C@](C)(O)C[C@@H](C)[C@@H]2N[C@@H](COCCOC)O[C@H]([C@H]2C)[C@]1(C)O [Dirithromycin] was tested. Which “z-score of subpopulation abundance” value did it give?
A: 0.38

Q: For CNCCC(Oc1ccc(C(F)(F)F)cc1)c1ccccc1 (stereo not given) [Fluoxetine HCl], which “z-score of subpopulation abundance” value is on record?
A: -0.14

Q: For CS(=O)(=O)Nc1ccc([N+](=O)[O-])cc1Oc1ccccc1 [Nimesulide], which “z-score of subpopulation abundance” value is on record?
A: 0.65

Q: How did the “z-score of subpopulation abundance” value turn out when CCNC(=O)[C@@H]1CCCN1C(=O)[C@H](CCCNC(=N)N)NC(=O)[C@H](CC(C)C)NC(=O)[C@@H](CC(C)C)NC(=O)[C@H](Cc1ccc(O)cc1)NC(=O)[C@H](CO)NC(=O)[C@H](Cc1c[nH]c2ccccc12)NC(=O)[C@H](Cc1c[nH]cn1)NC(=O)[C@@H]1CCC(=O)N1 [Leuprolide Acetate] was run?
A: 0.44

Q: How did the “z-score of subpopulation abundance” value turn out when CN(Cc1cnc2nc(N)nc(N)c2n1)c1ccc(C(=O)N[C@@H](CCC(=O)O)C(=O)O)cc1 [Methotrexate] was run?
A: -0.82

Q: For CO[C@H]1C[C@@H]2CC[C@@H](C)[C@@](O)(O2)C(=O)C(=O)N2CCCC[C@H]2C(=O)O[C@H]([C@H](C)C[C@@H]2CC[C@@H](OP(C)(C)=O)[C@H](OC)C2)CC(=O)[C@H](C)/C=C(\C)[C@@H](O)[C@@H](OC)C(=O)[C@H](C)C[C@H](C)/C=C/C=C/C=C/1C [Ridaforolimus (Deforolimus, MK-8669)], which “z-score of subpopulation abundance” value is on record?
A: -0.55
